Experimental data: PubChem BioAssay (NCATS)
Records with an inconclusive call do not appear. The source made the active and inactive calls. Calls follow the shape of the dose curve; as a rule, active = well fitted curve in the direction sought with a large enough effect; inconclusive = small, poorly fitted or top-dose-only effect, or another doubt; inactive = no such curve, though single readings can be large; an effect the other way counts as inactive or inconclusive.

Legend:
[1] = OV-KATE Cancer Cell Toxicity qHTS against the NCATS CANVASS Library (AID 1347345)
In short: (§1)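 In this cytotoxicity screen, 1000 cells per well rested 4 hours, then received compound (11 concentrations) for a 72-hour incubation; an ATP-dependent luminescent signal (CellTiter-Glo) was the endpoint.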

[2] = HPAF-II Cancer Cell Toxicity qHTS against the NCATS CANVASS Library (AID 1347346); also: series mostly up to about 38 µM; nearly all actives have a fitted effect of over 55% in size
In short: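 Using 1000 HPAF-II cells per well, we titrated compounds over 11 concentrations for 72 h at 37 degrees C/5% CO2, with bortezomib as control. Cell survival was quantified by CellTiter-Glo luminescence.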

[3] = OV-SAHO Cancer Cell Toxicity qHTS against the NCATS CANVASS Library (AID 1347348); also: series mostly up to about 38 µM; nearly all actives have a fitted effect of over 55% in size
In short: as §1

[4] = U-118MG Cancer Cell Toxicity qHTS against the NCATS CANVASS Library (AID 1347351)
In short: as §1

[5] = HPAF-II 24hr Apoptosis Induction qHTS against the NCATS CANVASS Library (AID 1347356)
In short: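 Using an 11-point qHTS format, HPAF-II cells in DMEM/10% FBS received compounds for 24 h; doxorubicin titration as control. Caspase-3/7 activity quantified by DEVD-luciferase luminescence.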

[6] = HPAF-II 12hr Apoptosis Induction qHTS against the NCATS CANVASS Library (AID 1347358)
In short: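 Twelve-hour compound exposure of HPAF-II cells in DMEM with 10% FBS, then luminescent Caspase-Glo 3/7 detection after 15 min at room temperature; doxorubicin control.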

[7] = HEK293 24hr Apoptosis Induction qHTS against the NCATS CANVASS Library (AID 1347359)
In short: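 Caspase-3/7 activation measured as luminescence from the DEVD-based Caspase-Glo reagent, 15 min at room temperature, following 24-hour compound treatment of HEK293 cells.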

[8] = HPAF-II 18hr Apoptosis Induction qHTS against the NCATS CANVASS Library (AID 1347360)
In short: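 HPAF-II cells at 500/well were exposed for 18 h at 37 C to an 11-point compound series. Caspase-3/7 activity was read by Caspase-Glo luminescence after 15 min at RT.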

[9] = biological target: Luciferin 4-monooxygenase (Photinus pyralis) (UniProt P08659); assay: Firefly luciferase counterscreen qHTS: Assay Interference Panel against the NCATS CANVASS Library (AID 1347363); also: series mostly up to about 57 µM
In short: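 Luminescence inhibition readout: compounds (11-point qHTS) sat 15 min at room temperature with substrate mix (0.013 mM luciferin and ATP), then firefly luciferase was added and signal read 5 min later.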

[10] = qHTS for ATAD5 Agonist screened against the NCATS CANVASS Library (AID 1347367);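 also: luciferase reporter driven by ATAD5 which rises upon DNA damage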
In short: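 Luciferase reporter under ATAD5 control, stably integrated in HEK293T cells (2000/well). Compounds (11 points) incubated 16 h at 37C; viability read first by CellTiter-Fluor, then luminescence reporting ATAD5 activation. MMS positive control.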

[11] = MCF7 Cancer Cell Toxicity qHTS against the NCATS CANVASS Library (AID 1347369)
In short: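 MCF7 cells (500/well) were exposed 72 h at 37 °C to compounds in an 11-point series. Viability was read as ATP content by CellTiterGlo luminescence.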

[12] = qHTS for ATAD5 Antagonist screened against the NCATS CANVASS Library (AID 1347370);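 also: HEK293T cells carrying an ATAD5 luciferase reporter co-treated with 10 µM 5-fluorouridine; series mostly up to about 46 µM; nearly all actives have a fitted effect of over 65% in size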
In short: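 HEK293T-ATAD5 luc reporter, 2000 cells/well; 5hr attach; cpd + 10 uM 5-FUrd; 16hr 37C, 5% CO2. Readouts: CellTiter-Fluor fluorescence (1hr), then Amplite luciferase luminescence (30min RT).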

[13] = J3T Cancer Cell Toxicity qHTS against the NCATS CANVASS Library (AID 1347371)
In short: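 ATP-based cytotoxicity in canine J3T cells: 72 hr exposure at 37C, 11-point titration, CellTiterGlo luminescent detection.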

[14] = biological target: Nuclear receptor subfamily 1 group I member 3 (Homo sapiens) (UniProt Q14994); assay: qHTS for Constitutive Androstane Receptor (CAR) Agonist screened against the NCATS CANVASS Library (AID 1347373);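 also: every well also contained 1.5 µM PK11195 alongside the test compound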
In short: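 In an 11-point concentration series, compounds were incubated 24hr with HepG2 cells carrying hCAR and a CYP2B6-2.2kb reporter, with PK11195 at 1.5uM final. A CellTiter-Fluor viability read preceded the ONE-Glo luminescence read.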

[15] = 10-beta competent E. coli microbial cell viability qHTS against the NCATS CANVASS Library (AID 1347376); also: series mostly up to about 46 µM
In short: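 Overnight 37C exposure of 10-beta E. coli (0.2 OD) to an 11-point concentration series; ATP-based luminescence after 20 min room-temperature reagent incubation; daunomycin as control.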

[16] = qHTS for H2AX Agonists against the NCATS CANVASS Library (AID 1347378)
In short: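 CHO-K1 cells (1000/well, overnight at 37C) exposed to compounds at several concentrations for 3 hr at 37C, 0.76% DMSO final. Lysates read by TR-FRET (phospho-H2AX S139 Eu-cryptate antibody / H2AX-d2 antibody) after 24 hr at room temperature; 665/615 nm ratio.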

[17] = qHTS for Inflammasome Signaling Inhibitors: IL-1-beta AlphaLISA screen against the NCATS CANVASS Library (AID 1347379);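 also: human THP-1 cells primed with LPS then triggered with ATP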
In short: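 THP-1, 1 hr compound pre-incubation, then LPS 250 ng/mL + ATP 1.25 mM (final); 16 hr total with compound; IL-1B AlphaLISA, ex 680/em 615 nm; 11-point qHTS, up to 57.5 uM final.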

[18] = Cytotoxicity qHTS for assessment of Hepg2 cells membrane integrity screened against the NCATS CANVASS Library (AID 1347387)
In short: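 Membrane damage in HepG2 monolayers was estimated from released LDH, measured with CytoTox-ONE (ex 560/em 590 nm), after 5 hr treatment across 0.59 nM - 46 uM final.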

[19] = Vero-766 cells viability qHTS against the NCATS CANVASS Library: Counterscreen for Zika virus inhibition assay (AID 1347394); also: series mostly up to about 46 µM; nearly all actives have a fitted effect of over 60% in size
In short: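 Vero 766 cells (1000/well), without Zika virus, were exposed to compounds for 72 h at 37C. Viability was measured by CellTiter Glo luminescence. Media-only wells served as 100% inhibition.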

[20] = Viability qHTS for inhibitors of the SERCaMP assay screened against the NCATS CANVASS Library (AID 1347400); also: series mostly up to about 92 µM; nearly all actives have a fitted effect of over 70% in size
In short: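 Measures loss of viability in SERCaMP reporter SH-SY5Y cells treated for 48 h with compounds; luminescent ATP detection by CellTiter-Glo.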

Measured: Potency

Chain of Luciferin 4-monooxygenase (Photinus pyralis) (P08659 whole entry, looked up): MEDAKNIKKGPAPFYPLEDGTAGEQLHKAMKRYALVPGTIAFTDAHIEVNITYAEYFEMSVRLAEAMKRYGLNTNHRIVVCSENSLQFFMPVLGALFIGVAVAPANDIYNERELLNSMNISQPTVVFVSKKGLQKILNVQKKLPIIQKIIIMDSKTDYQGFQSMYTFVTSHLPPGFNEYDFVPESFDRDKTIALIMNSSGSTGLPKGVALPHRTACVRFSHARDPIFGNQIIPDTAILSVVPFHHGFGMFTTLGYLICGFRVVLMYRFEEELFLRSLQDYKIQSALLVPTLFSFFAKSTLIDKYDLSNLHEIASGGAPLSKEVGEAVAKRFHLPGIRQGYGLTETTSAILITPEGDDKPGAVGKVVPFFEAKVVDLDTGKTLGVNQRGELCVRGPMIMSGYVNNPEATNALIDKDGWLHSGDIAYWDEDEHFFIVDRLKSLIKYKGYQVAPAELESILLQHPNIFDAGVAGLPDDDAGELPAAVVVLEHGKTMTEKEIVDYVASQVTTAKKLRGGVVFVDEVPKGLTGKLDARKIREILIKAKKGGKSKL
Chain of Nuclear receptor subfamily 1 group I member 3 (Homo sapiens) (Q14994 whole entry, looked up): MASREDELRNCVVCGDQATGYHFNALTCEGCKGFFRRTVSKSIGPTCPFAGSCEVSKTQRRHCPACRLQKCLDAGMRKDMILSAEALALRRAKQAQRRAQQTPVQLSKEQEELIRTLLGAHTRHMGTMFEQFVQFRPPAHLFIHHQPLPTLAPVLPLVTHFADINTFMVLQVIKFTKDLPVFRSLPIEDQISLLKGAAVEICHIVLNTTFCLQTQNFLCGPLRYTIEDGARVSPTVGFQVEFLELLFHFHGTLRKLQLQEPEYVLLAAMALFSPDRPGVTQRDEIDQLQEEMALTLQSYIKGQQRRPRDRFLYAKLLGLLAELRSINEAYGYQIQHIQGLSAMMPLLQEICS

C/C=C1/CC[C@@H]2c3[nH]c4ccccc4c3CCN2C1
inactive: all assays above

CO[C@@H]1[C@H](O)[C@@H](C)O[C@@H](OC[C@H]2/C=C/C=C/C(=O)C(C)C[C@H](C)C(O[C@@H]3O[C@H](C)CC4(OC(=O)O[C@@H]4C)C3O)[C@@H](C)/C=C/C(=O)OC2C)[C@@H]1OC (stereo partly drawn)
not listed: [12]
inactive: all other assays above

COc1cc(O)c2c3c(c(O)cc(C)c13)C(=O)OC2
inactive: all assays above

C=C[C@]1(C)CC[C@@H]([C@H](C)C(=O)OCC)O1
not listed: [9]
inactive: all other assays above

O=C(O)CC1OC(=O)c2c(O)cccc21 (stereo not drawn)
inactive: all assays above

O=C(O)CC1OCc2c(O)cccc21 (stereo not drawn)
inactive: all assays above
